Source: PubChem BioAssay
NadD inh: inhibitors of Staphylococcus aureus NadD; actives 0.78% (n = 360,000); inhibition, % at 20 µM; purified NadD enzyme, colorimetric absorbance read-out; in the data active means inhibition above about 26%
Myeloid diff MLP: myeloid differentiation induction | actives 1% (n = 360,000) | AID 624256 | ER-HoxA9 myeloid progenitors, lysozyme-GFP differentiation, flow cytometry | calls only at 10 µM;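 active means normalized GFP-positive differentiation at or above the plate's own cutoff, the solvent-only control mean plus 3 SD; inconclusive means no clear call, values can overlap the other calls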;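 further: cells exposed to compound for four days before flow analysis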
CRFBP-R2 block: antagonists of CRF-binding protein/CRF-R2 receptor complex; HEK293 CRF-R2/CRF-BP, CRF-induced calcium fluorescence; inhibition, % at 11.8 µM; actives 0.59% (n = 350,000);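 active means inhibition of the ligand-induced calcium signal above about 50% at the single tested concentration, limit read from the data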
NRP1-CendR mod: modulators of CendR peptide binding to human neuropilin-1; actives 0.85% (n = 360,000); O14786; FAM-RPARPAR peptide binding to NRP-1, fluorescence polarization; inhibition, % at 25 µM;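 active means inhibition or corrected inhibition above about 18%, plus a signal ratio from 0.5 to 1.5, limit read from the data, passing the limit was not always enough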
Target sequence (O14786 whole entry, looked up): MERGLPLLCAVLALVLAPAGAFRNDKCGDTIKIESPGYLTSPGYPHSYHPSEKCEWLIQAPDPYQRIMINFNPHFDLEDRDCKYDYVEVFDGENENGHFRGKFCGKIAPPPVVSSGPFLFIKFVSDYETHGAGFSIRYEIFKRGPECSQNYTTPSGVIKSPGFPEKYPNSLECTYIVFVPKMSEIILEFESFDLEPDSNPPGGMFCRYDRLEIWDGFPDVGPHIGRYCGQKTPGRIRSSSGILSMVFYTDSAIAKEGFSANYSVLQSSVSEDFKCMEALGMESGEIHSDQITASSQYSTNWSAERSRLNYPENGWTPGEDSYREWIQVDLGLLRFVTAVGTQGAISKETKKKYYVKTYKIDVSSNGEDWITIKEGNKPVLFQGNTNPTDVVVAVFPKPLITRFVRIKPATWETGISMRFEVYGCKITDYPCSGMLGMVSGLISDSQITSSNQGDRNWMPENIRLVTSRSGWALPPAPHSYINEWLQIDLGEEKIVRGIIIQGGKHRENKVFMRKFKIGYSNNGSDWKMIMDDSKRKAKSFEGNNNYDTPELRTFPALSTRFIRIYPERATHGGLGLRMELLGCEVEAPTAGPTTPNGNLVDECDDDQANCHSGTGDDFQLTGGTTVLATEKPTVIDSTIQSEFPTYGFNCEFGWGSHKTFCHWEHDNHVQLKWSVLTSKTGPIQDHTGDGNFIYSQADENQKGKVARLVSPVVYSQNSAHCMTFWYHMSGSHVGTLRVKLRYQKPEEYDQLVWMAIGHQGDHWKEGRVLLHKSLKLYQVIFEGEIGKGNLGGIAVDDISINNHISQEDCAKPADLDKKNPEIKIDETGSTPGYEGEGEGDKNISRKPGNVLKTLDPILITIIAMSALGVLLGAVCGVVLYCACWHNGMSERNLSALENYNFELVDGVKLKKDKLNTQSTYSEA
FAS-TE inh: inhibitors of human fatty acid synthase thioesterase domain | inhibition, % at 15 µM | actives 0.67% (n = 360,000) | recombinant FAS-TE, OMFH fluorogenic substrate, fluorescence endpoint;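 active means compounds whose normalised, plate-corrected inhibition of enzyme fluorescence in the single-dose primary screen is 50% or more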;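 further: 0% = DMSO with enzyme and 100% = substrate without enzyme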
* = called active by the depositor; i = inactive; u = inconclusive; x = no result given; + = active, no number. Compounds with a hit are over-represented: about 3.6% of the library has one in this group of screens.

SMILES	NadD inh	Myeloid diff MLP	CRFBP-R2 block	NRP1-CendR mod	FAS-TE inh
N#Cc1c(Nc2ccccc2)sc(C(=O)c2ccccc2)c1N	-2	i	-2	7	-13
Nc1nc(F)nc2c1ncn2[C@@H]1O[C@H](CO)[C@@H](O)[C@@H]1O	4	i	50*	4	-7
CCN(CC(=O)Nc1ccc2c(c1)OCCO2)C(=O)C(C)Oc1ccc(Cl)cc1 (stereo not drawn)	3	i	4	-1	2
Cc1cccc(NC(=O)C(C)SCc2nc3sc4c(c3c(=O)[nH]2)CCCC4)n1 (stereo not drawn)	4	+	14	-77	-7
CC(=O)Nc1ccc(OCC(O)CN2C(C)(C)CC(O)CC2(C)C)cc1 (stereo not drawn)	2	i	53*	5	-11
OCC1CCCC(n2cnc3c(=S)nc[nH]c32)O1 (stereo not drawn)	-9	+	9	-2	-7
Cn1nc(C(F)(F)F)c(C#N)c1N1CCN(c2cccc(C(F)(F)F)c2)CC1	2	i	-16	39*	39
Nc1cc(=O)[nH]c(SCC(=O)Nc2cccc([N+](=O)[O-])c2)n1	-1	+	-1	2	4
Cn1c(=O)c2[nH]c(NCCCN3CCOCC3)nc2n(C)c1=O	-5	i	-4	22*	-8
CCCCn1nc2cc(C(=O)NCCc3cccs3)ccc2c1OCC	-7	i	7	0	-4
CCCCCCCCN1C(=O)[C@H](CC(=O)NCc2cccc3ccccc23)C[C@@]2(C(=O)OC)CC(C)(C)CC=C12	x	i	x	-9	x
CCN1CC=C2C(C#N)=C(N)C(C#N)(C#N)C(c3cc(Cl)ccc3Cl)C2C1 (stereo not drawn)	6	+	-12	-7	-20
COCCCn1c(SCC(=O)NC2CCCCC2)nnc1-c1ccncc1	10	i	8	-16	-8
Cc1cc(/C=C\c2ccc3cc(N(C)C)ccc3[n+]2C)c(C)n1-c1ccccc1	74*	u	-19	-133	3
CCOC(Cn1cc([N+](=O)[O-])c(=O)[nH]c1=O)OCC	-5	i	-12	4	-12
CC(=O)N1CN(C2CC(C)(C)NC(C)(C)C2)Cc2c1sc1c2CCCC1	-5	i	3	7	-14
Nc1nc(-c2cccnc2)nn1C(=O)c1ccc(F)cc1	-3	i	-6	-6	4
O=C(c1ccccc1Cl)N1CCC(N2CCC(C(=O)N3CCCC3)CC2)CC1	-5	i	6	-5	-3
CC1Oc2ccc(C#N)cc2N(Cc2ccc(F)cc2)C1=O (stereo not drawn)	-5	i	x	-11	7
COc1cccc(OC)c1C(=O)Nc1ccc(NC(=O)c2ccco2)cc1	0	i	-22	4	-6
COc1ccc2cc(/C=N/O)c(Cl)nc2c1	-12	i	-3	2	-8
CC(C)(C)OC(=O)N1CCc2onc(-c3ccc(Br)cc3)c2C1=O	-5	i	-2	4	42
CC1(C(=O)NS(=O)(=O)c2ccc(F)cc2F)CCN1C(=O)CCc1ccc(Cl)cc1Cl (stereo not drawn)	-6	i	x	-14	-10
CC1=CC(C)(C)[N+](C)(C)c2ccc(C)cc21	6	i	31	38*	-5
COC(=O)c1ccc(C2Nc3cccc4cccc(c34)N2)cc1	40*	i	9	10	20
SMILES	NadD inh	Myeloid diff MLP	CRFBP-R2 block	NRP1-CendR mod	FAS-TE inh
CC(=O)c1ccc(NC(=O)CSc2ccc(-c3ccc4c(c3)OCO4)nn2)cc1	3	i	122*	9	-10
COc1ccc([C@@H]2C[C@H]3[C@@H](CN2S(=O)(=O)c2ccccc2)C(=O)C[C@@H](c2cccc(Cl)c2)N3S(=O)(=O)c2ccc(C)cc2)cc1	17	i	x	1	32
O=C(NCC(c1ccc(F)cc1)N1CCOCC1)c1nn(-c2ccccc2)c(=O)c2ccccc12 (stereo not drawn)	-1	i	-3	2	19
CC(=O)Nc1ccc(NC(=O)C2CC(=O)N(c3ccc(Cl)cc3)C2)cc1 (stereo not drawn)	-4	i	-10	28*	-4
Cn1c(SCC(=O)c2ccc(F)cc2)ncc(C(=O)Nc2ccccc2)c1=O	-1	i	10	27*	0
Cc1cccc(-c2nsc(SCC(=O)c3ccc(Cl)cc3)n2)c1	7	i	-28	45*	15
COc1ccccc1NC(=O)c1sc2nc(N3CCOCC3)c3c(c2c1N)CCCC3	6	i	-8	14	17
CC1CCN(c2cc(N3CCC(C)CC3)c([N+](=O)[O-])cc2/C=C(\C#N)c2nn(-c3ccccc3)c(N)c2C#N)CC1	51*	i	2	-13	18
COc1cccc(/C=C/C(=C2\C(=O)N(c3ccccc3)N=C2C)c2ccc(Br)cc2)c1OC	4	i	5	7	2
COc1c(OC(C)=O)ccc(/C=C/c2ccc3ccccc3n2)c1[N+](=O)[O-]	-4	i	7	-2	59*
Cc1ccc(-n2c(C)cc(/C=N/Nc3ccc([N+](=O)[O-])cn3)c2C)cc1	15	i	-20	-20	-25
CC(=O)Nc1ccc(Nc2nc3ccccc3nc2NS(=O)(=O)c2ccc(Cl)c([N+](=O)[O-])c2)cc1	12	i	65*	-3	38
CCCNC(=O)C1(C)CCN(Cc2cc(C(F)(F)F)ccc2Cl)C1 (stereo not drawn)	-2	i	x	22*	5
CC(=O)Nc1ccc(NC(=O)C(C)NC(C)c2cccc3ccccc23)cc1 (stereo not drawn)	-6	i	-4	7	3
COc1cc(/C=C2/SC(=S)NC2=O)ccc1OS(=O)(=O)c1ccc(C)cc1	19	i	31	-79	57*
CC(Nc1ccc2ccccc2c1)C(=O)N/N=C/c1ccncc1 (stereo not drawn)	3	i	-3	25*	-4
COc1ccccc1C(=O)N1CCN(C(=O)[C@H]2O[C@@H](n3ccc(=O)[nH]c3=O)[C@H](O)[C@@H]2O)CC1	-7	i	x	3	-7
CCCN1CCC(=O)N([C@H](CSc2ccc(Br)cc2)c2ccccc2)CC1	-7	i	2	24*	24
CCOC(=O)C1CCCN(S(=O)(=O)c2ccc(C)cc2)C1 (stereo not drawn)	1	i	-9	2	-5
CCOc1ccc(CN(C)C(=O)[C@H](Cc2ccccc2)NC(=O)OCc2ccccc2)cc1OC	-7	+	-34	17	7
COc1cccc(C2(c3cccc(OC)c3)CC2C(=O)Nc2ccc(F)cc2)c1 (stereo not drawn)	0	i	-87	4	9
O=C(O)CCCCCN1C(=O)/C(=C\c2cn(-c3ccccc3)nc2-c2cccs2)SC1=S	32*	i	22	-109	-41
Cc1ccc(C(=O)N(CCC2=CCCCC2)c2c(N)n(Cc3ccccc3)c(=O)[nH]c2=O)o1	3	i	13	0	-2
